Assay [1] deals with Calcium and integrin-binding protein 1 (Homo sapiens) (UniProt Q99828). Kind of assay: Primary qHTS for Identification of Calcium Integrin Binding Protein 1 (CIB1) Competitor (AID 1508620). Note: potency is the fitted concentration of half-maximal effect. Summed up: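 Fluorescence polarization competition: GST-tagged CIB1 (1 uM final) preincubated with compound 15 min at room temperature, then FITC-labelled alphaIIb peptide (100 nM final) added. After 15 min at room temperature, polarization read at Ex 480/Em 540.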
Sequence of Calcium and integrin-binding protein 1 (Homo sapiens) (Q99828 whole entry, looked up): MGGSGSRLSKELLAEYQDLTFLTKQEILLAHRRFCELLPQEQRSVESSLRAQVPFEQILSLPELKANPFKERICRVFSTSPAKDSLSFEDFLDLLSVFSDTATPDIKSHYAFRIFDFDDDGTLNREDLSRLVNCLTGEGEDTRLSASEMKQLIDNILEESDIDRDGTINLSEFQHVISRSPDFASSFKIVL
For orientation: In qHTS, concentration-response curves come from the screen itself.

Assay [2] is described as follows: Counterscreen qHTS for small molecule stabilizers of the endoplasmic reticulum resident proteome: GLuc-NoTag assay (AID 1508627). Note: potency is the fitted concentration of half-maximal effect. The method in brief:
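SH-SY5Y cells stably expressing constitutively secreted GLuc without SERCaMP tag, exposed to compound for 19 hr, then to 100 nM thapsigargin for 4 hr at 37C. Medium luciferase was read by coelenterazine luminescence without lysis.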
(A counterscreen serves to expose hits that act by an unwanted route or on another target.)

Assay [3] in a line: A High-Content qHTS Against Drug Library for the Identification of Small Molecules that Inhibit DYT1 Early Onset Primary Dystonia-Associated Cell Pathology (AID 1645839; calls by dose curve; note: potency is the fitted concentration of half-maximal effect). Summed up: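 Flp-In T-REx 293 cells with tetracycline-inducible EGFP-delE hTOR1A (WT EGFP-hTOR1A as reference), 800 cells/well; compound added with tetracycline, 48 h at 37 C. Fixed, permeabilized cells imaged; %pathology (punctate TorsinA) primary, cell count counterscreen.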

The target of assay [4] is Cytochrome P450 2D6 (Homo sapiens) (UniProt P10635). Nature of the assay: Cytochrome P450 family 2 subfamily D member 6 (CYP2D6) small molecule antagonists: luciferase biochemical (cell-free) qHTS assay (AID 1645840; active = well fitted curve in the direction sought with a large enough effect in the repeat runs; an effect the other way counts as inactive or inconclusive; note: nearly all actives have a fitted effect of over 55% in size; note: potency is the fitted concentration of half-maximal effect). Summed up:
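P450-Glo luminescent screen: recombinant CYP2D6 enzyme–proluciferin substrate mix preincubated with compound 10 min at room temperature, then NADPH regeneration added for 1 h at room temperature. Detection reagent added for 20 min; luciferin light read as relative luminescence units.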

The target in assay [5] is Cytochrome P450 2C9 (Homo sapiens) (UniProt P11712). Nature of the assay: Cytochrome P450 family 2 subfamily C member 9 (CYP2C9) small molecule antagonists: luciferase biochemical (cell-free) qHTS assay (AID 1645842; active = well fitted curve in the direction sought with a large enough effect in the repeat runs; an effect the other way counts as inactive or inconclusive; note: nearly all actives have a fitted effect of over 55% in size; note: potency is the fitted concentration of half-maximal effect). The method in brief: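 Luminescence, after 20 min with luciferin detection reagent, reflected CYP2C9 turnover during a 1 h NADPH-driven reaction at 37C. Enzyme-substrate mix contained 0.4% bovine serum albumin and was preincubated with compound 10 min at room temperature.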
Sequence of Cytochrome P450 2C9 (Homo sapiens) (P11712 whole entry, looked up): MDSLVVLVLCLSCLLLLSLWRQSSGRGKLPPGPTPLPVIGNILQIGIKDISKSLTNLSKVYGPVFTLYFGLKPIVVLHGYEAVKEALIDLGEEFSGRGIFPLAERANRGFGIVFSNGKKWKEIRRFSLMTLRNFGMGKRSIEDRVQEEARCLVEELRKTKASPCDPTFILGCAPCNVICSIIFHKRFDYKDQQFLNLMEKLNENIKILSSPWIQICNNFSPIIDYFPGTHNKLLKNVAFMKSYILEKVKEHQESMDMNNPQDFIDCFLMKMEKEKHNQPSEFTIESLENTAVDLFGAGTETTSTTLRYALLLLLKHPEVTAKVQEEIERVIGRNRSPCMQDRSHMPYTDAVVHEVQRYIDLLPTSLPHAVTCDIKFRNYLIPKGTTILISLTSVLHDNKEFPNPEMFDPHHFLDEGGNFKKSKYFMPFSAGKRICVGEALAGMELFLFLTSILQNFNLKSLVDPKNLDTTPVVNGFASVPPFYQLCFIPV

Assay [6] is described as follows: Primary qHTS for small molecule stabilizers of the endoplasmic reticulum resident proteome: Secreted ER Calcium Modulated Protein (SERCaMP) assay (AID 1508630). Note: potency is the fitted concentration of half-maximal effect. The method in brief: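 GLuc-SERCaMP-expressing SH-SY5Y cells, pretreated 16 h with compound, are challenged with thapsigargin to empty ER calcium stores; after 4 h, coelenterazine is added directly to the medium and luminescence is imaged.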

Assay [7] in a line: Cell Viability qHTS for small molecule stabilizers of the endoplasmic reticulum resident proteome (AID 1508629).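 For max response: human SH-SY5Y neuroblastoma cells carrying the GLuc-SERCaMP reporter; % is set by controls: 0 for no effect and ±100 for the full control effect.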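 Note: compound exposure about 46 h in total before the viability read.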 Note: potency is the fitted concentration of half-maximal effect. Conditions: cell viability counter-screen, 100 nM thapsigargin for final 4 h.
Assay [8] deals with Calcium and integrin-binding protein 1 (Homo sapiens) (UniProt Q99828). Kind of assay: Validation qHTS for Identification of Calcium Integrin Binding protein 1 (CIB1) Competitor (AID 1508618). Note: % is set by controls: 0 for no effect and ±100 for the full control effect. Summed up: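 Displacement of FITC-alphaIIb peptide (100 nM) from CIB1-GST (1 uM) is monitored by polarization in quantitative HTS format; buffer carries 5 mM CaCl2 and 125 mM NaCl at pH 7.4, incubations are at room temperature.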

The target of a further assay is Papain (Carica papaya) (UniProt P00784). Nature of the assay: Primary qHTS assay for inhibitors of the protease papain (AID 1645873).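 Note: papain turnover of Z-FR-AMC read as the AMC fluorescence gain over 10 min; series mostly up to about 50 µM; % is set by controls: 0 for no effect and ±100 for the full control effect.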
Sequence of Papain (Carica papaya) (P00784 whole entry, looked up): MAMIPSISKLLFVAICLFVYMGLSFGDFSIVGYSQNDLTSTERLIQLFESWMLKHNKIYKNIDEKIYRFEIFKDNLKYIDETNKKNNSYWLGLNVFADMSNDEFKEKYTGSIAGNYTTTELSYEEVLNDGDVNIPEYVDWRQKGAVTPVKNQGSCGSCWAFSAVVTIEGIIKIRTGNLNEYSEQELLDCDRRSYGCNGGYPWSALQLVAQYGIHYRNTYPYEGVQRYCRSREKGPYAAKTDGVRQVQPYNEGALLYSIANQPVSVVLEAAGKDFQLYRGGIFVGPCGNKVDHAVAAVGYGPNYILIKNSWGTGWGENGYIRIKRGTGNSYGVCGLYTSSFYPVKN
The target in assay [9] is Cytochrome P450 3A4 (Homo sapiens) (UniProt P08684). Nature of the assay: Cytochrome P450 family 3 subfamily A member 4 (CYP3A4) small molecule antagonists: luciferase qHTS assay (AID 1645841; active = well fitted curve in the direction sought with a large enough effect in the repeat runs; an effect the other way counts as inactive or inconclusive; note: nearly all actives have a fitted effect of over 45% in size). The method in brief: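 P450-Glo CYP3A4 enzyme with proluciferin substrate preincubated 10 min with compound at room temperature, then NADPH regeneration 1 h. Luciferin detection reagent added for 20 min; luminescence recorded. Ketoconazole positive control.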
Sequence of Cytochrome P450 3A4 (Homo sapiens) (P08684 whole entry, looked up): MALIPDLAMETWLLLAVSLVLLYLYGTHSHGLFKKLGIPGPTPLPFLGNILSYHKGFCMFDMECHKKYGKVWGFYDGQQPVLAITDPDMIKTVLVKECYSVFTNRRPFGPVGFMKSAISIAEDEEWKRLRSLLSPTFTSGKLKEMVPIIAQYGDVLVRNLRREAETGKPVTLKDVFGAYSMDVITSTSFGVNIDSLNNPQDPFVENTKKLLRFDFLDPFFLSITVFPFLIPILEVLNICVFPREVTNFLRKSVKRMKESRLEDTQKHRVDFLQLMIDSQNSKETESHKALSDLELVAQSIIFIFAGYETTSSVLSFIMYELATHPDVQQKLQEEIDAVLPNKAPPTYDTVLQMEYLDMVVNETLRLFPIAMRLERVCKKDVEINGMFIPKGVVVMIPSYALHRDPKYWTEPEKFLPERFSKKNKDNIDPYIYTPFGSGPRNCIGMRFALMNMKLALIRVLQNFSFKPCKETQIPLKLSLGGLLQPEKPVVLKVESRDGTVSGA

Records with an inconclusive call do not appear. A number with no mark means an inactive call. Active and inactive are the calls of the source. Unless noted, calls come from the whole dose curve; as a rule, active = well fitted curve in the direction sought with a large enough effect; inconclusive = small, poorly fitted or top-dose-only effect, or another doubt; inactive = no such curve, though single readings can be large; an effect the other way counts as inactive or inconclusive. Where a SMILES comes first, the peptide text is derived from it. [ ]: non-standard residue; d: D form. pGlu = O=C1CC[C@@H](C(=O)O)N1; Thz = O=C(O)[C@@H]1CSCN1

Sequence of Cytochrome P450 2D6 (Homo sapiens) (P10635 whole entry, looked up): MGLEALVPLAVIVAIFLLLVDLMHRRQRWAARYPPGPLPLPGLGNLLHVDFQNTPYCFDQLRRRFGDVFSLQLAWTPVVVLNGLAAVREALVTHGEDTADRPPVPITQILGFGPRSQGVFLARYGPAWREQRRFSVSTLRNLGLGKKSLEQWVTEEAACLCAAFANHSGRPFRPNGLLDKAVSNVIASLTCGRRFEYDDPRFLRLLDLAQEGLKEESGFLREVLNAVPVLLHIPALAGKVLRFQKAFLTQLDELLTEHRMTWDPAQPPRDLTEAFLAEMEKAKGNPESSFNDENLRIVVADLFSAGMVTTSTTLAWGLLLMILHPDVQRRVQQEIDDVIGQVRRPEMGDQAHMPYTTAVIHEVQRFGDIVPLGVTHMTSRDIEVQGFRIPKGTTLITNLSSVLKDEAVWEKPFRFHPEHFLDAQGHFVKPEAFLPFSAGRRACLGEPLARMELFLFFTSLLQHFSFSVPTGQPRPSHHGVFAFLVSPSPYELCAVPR

On to `NCCO`, for which the Potency entry in [1], in [2], in assay [3], in assay [4] and in assay [5] was “inactive” each time.
Take `CCNC(=O)[C@H]1O[C@@H](n2cnc3c(N)nc(NCCc4ccc(CCC(=O)O)cc4)nc32)[C@H](O)[C@@H]1O`: the Potency result in [1] and in assay [6] was “inactive” in each case.
With `O=C(O)CC1CC(c2ccccc2)=NO1` (centres undefined), the Potency result in assay [1] and in assay [6] was “inactive” in each case.
As for `O=C(O)Cc1ccc2c(c1)C(=O)c1ccccc1CO2`, the Potency entry in [1], in assay [2], in assay [3], in [4] and in [5] was “inactive” in each case. Also, the max response in [7] was 16.2%.
Turning to `COc1cc(CNC(=O)CCCC/C=C/C(C)C)ccc1O`, the Potency entry in assay [1] was “inactive”.
For `CC1(C)[C@@H](O)CC[C@]2(C)[C@H]3C(=O)C=C4[C@@H]5C[C@@](C)(C(=O)O)CC[C@]5(C)CC[C@@]4(C)[C@]3(C)CC[C@@H]12`, the Potency entry in [1] was “inactive”.
Take `CN(C)c1ccc(N=NS(=O)(=O)O)cc1`: the Potency result in assay [1] is “inactive”. Further, the max response in assay [7] was 4.58%. In addition, the Potency in assay [4] is 2.37 µM (active); in assay [5], 0.728 µM (active).
Consider `N=C1N=C(N)c2cc3ccccc3cc21`, for which the Potency result in [1] and in assay [5] was “inactive” in each case. Moreover, the Potency in assay [2] was 89.1 µM (active); in [7], 39.8 µM (active); in [3] it was 35.5 µM (active); in assay [4], 31.7 µM (active).
Turning to `CC(C)OC(=O)c1cc(C(=O)OC(C)C)cc([N+](=O)[O-])c1`, the Potency result in assay [1], in [2] and in [3] was “inactive” throughout. The Potency in assay [4] is 3.73 µM (active); in assay [5] it was 0.748 µM (active).
As for `O=C1CC[C@@H](C(=O)N2CSC[C@H]2C(=O)O)N1` ([pGlu]-[Thz]-OH), the Potency entry in assay [1] is “inactive”.
For the compound `CC1(C)S[C@@H]2[C@H](NC(=O)[C@H](N)c3ccc(O)cc3)C(=O)N2[C@H]1C(=O)O`, in [1], the Potency result was “inactive”.
As to `Cc1onc(-c2c(F)cccc2Cl)c1C(=O)N[C@@H]1C(=O)N2[C@@H]1SC(C)(C)[C@@H]2C(=O)O`, the Potency entry in assay [1] is “inactive”.
As for `CC(C)CC(NP(=O)(O)O[C@@H]1O[C@@H](C)[C@H](O)[C@@H](O)[C@H]1O)C(=O)NC(Cc1c[nH]c2ccccc12)C(=O)O` (some centres undefined), in assay [8], the result was inactive. For the same compound, in the assay with Papain (Carica papaya), the Potency result is “inactive”.
For the compound `O=C(O)[C@H](CC(=O)N1C[C@H]2CCCC[C@H]2C1)Cc1ccccc1`, the Potency entry in [1], in assay [4] and in [5] was “inactive” each time.
In the case of `CC(=O)c1ccc(OCC(=O)N2CCCCC2)cc1`, the Potency entry in [1], in [3], in assay [4] and in assay [5] was “inactive” throughout.
In the case of `O=c1[nH]c2ccccc2n1CCCN1CCN(C(c2ccccc2)c2ccccc2)CC1`, the Potency result in assay [1] was “inactive”. Further, the Potency in assay [4] is 0.055 µM (active).
Turning to `CC(COc1ccc(/C=C/c2ccccc2)cc1)[N+](C)(C)C` (centres undefined), the Potency entry in [6] was “inactive”.
For the compound `O=C1O/C(=C/Br)CCC1c1cccc2ccccc12` (centres undefined), the Potency entry in [6] was “inactive”.
In the case of `O=C(O)c1cc(O)c(O)c(O)c1`, the Potency entry in assay [1], in [3], in assay [4] and in [5] was “inactive” in each case.
For the compound `O=C(O)[C@@H]1C[C@H](C(=O)O)N1`, in assay [6], the Potency entry is “inactive”.
Take `CC(C(=O)O)c1ccc(C(=O)c2ccccc2)s1` (centres undefined): the Potency result in assay [1], in assay [3] and in [4] was “inactive” throughout. Moreover, the Potency in assay [5] was 15.5 µM (active).
Consider `OC[C@H]1O[C@@H](n2cnc3c(Nc4ccccc4)ncnc32)[C@H](O)[C@@H]1O`, for which the Potency entry in [6] is “inactive”.
On to `CCCC(=O)OC[C@@H](OC(=O)CCC)[C@@H](OC(=O)CCC)[C@H](Cn1c2nc(=O)[nH]c(=O)c-2nc2cc(C)c(C)cc21)OC(=O)CCC`, for which the Potency in [1] was 2.82 µM (active); in assay [4], 7.76 µM (active).
Turning to `CCCCCCCCCCCC(=O)[O][Sn]([CH2]CCC)([CH2]CCC)[O]C(=O)CCCCCCCCCCC`, the Potency entry in assay [1], in assay [3], in assay [4] and in [5] was “inactive” each time.
Turning to `Nc1c(CC(=O)O)cccc1C(=O)c1ccc(Br)cc1`, the Potency entry in [1], in assay [3], in [4] and in assay [5] was “inactive” throughout.
With `N=C(N)N`, the Potency entry in assay [1], in [3], in assay [4] and in assay [5] was “inactive” throughout. For the same compound, in assay [9], the compound was called inactive.
Regarding `C=CCc1cccc(/C=N/NC(=O)CN2CCN(Cc3ccccc3)CC2)c1O`, in [6], the Potency result was “inactive”.
For the compound `O=c1cc(-c2ccccc2)oc2ccccc12`, the Potency entry in assay [1] was “inactive”. Also, the Potency in assay [5] is 15.4 µM (active).
Turning to `CCCC1(C)C(C#N)(C#N)C1(C#N)C#N`, in assay [6], the Potency result was “inactive”.
`CN(C)CCn1nnnc1SCC1=C(C(=O)O)N2C(=O)[C@@H](NC(=O)Cc3csc(N)n3)[C@H]2SC1`: the Potency entry in [1], in [3] and in assay [5] was “inactive” in each case.
As to `Cc1ccc(O)c(N=Nc2ccccc2)n1`, the Potency result (in assay [2]; in assay [6]; with Papain (Carica papaya)) was “inactive” throughout.
Take `Oc1ccccc1O`: the max response in assay [7] was -15.9%. Besides, the Potency in assay [6] was 25.1 µM (active). In the assay with Papain (Carica papaya), the Potency entry is “inactive”.
`CCCCCCCCCCCCOCCO`: the Potency entry in [1], in assay [3] and in assay [5] was “inactive” in each case.
